Measurements: PMC4552634, “A New Set of Chemical Starting Points with Plasmodium falciparum Transmission-Blocking Potential for Antimalarial Drug Discovery” (PLoS ONE, 2015)
Among all 13,000 compounds or so, about 3,200 (25%) showed an effect of 50% or more. The list shows a part of the results.

Tested on: P. falciparum stage V gametocytes
Parameters: BacTiter-Glo ATP luminescence viability of purified stage V gametocytes in 384-well plates, per cent inhibition versus DMSO
Details: 48 h, 5 µM; inhibitor

| Structure (SMILES) | % Inhibition |
| --- | --- |
| CCCN(CCC)C(=O)c1cc(C(=O)N[C@@H](Cc2ccccc2)[C@H](O)CNC2CC2)cc(N2CCCCS2(=O)=O)c1 [TCMDC-138892] | 8.102% |
| Cc1cc(CN2CC[C@H](NC(=O)c3ccc(Cl)c(Cl)c3)C2)ccc1OC1CCN(C)C1 (stereo partly drawn) [TCMDC-140281] | 32.63% |
| CCOC(=O)c1cn(CC)c2cc(N(C)CCc3ccc(OC)c(OC)c3)c(F)cc2c1=O [TCMDC-124159] | 16.46% |
| CS(=O)(=O)NCCCNCc1ccc(-c2ccc(-c3nc4ccc(F)cc4[nH]3)s2)cc1 [TCMDC-133084] | 18.31% |
| COc1c(CN2CCOCC2)cccc1-c1cc2c(-c3ccc(C(=O)O)c(C(C)C)c3)ccnc2[nH]1 [TCMDC-135049] | -0.2517% |
| O=C1C2C(c3ccc(Cl)c(Cl)c3)N3CC(OCc4ccccc4)CC3(C(=O)O)C2C(=O)N1c1ccc(Br)cc1 (stereo not drawn) [TCMDC-139263] | 16.51% |
| N=C(N)c1cc(Cl)cc(NC(=O)Nc2cc(Cl)cc(C(=N)N)c2)c1 [TCMDC-124110] | -2.183% |
| CCOCCCn1c(=N)c(C(=O)NCc2ccc(OC)cc2)cc2c(=O)n3cccc(C)c3nc21 [TCMDC-125406] | 75.07% |
| N#Cc1ccc(-c2cnc3ccc(NCc4ccc(S(N)(=O)=O)cc4)nn23)cc1 [TCMDC-124515] | 21.95% |
| NC(N)=NN=Cc1c2ccccc2c(Cl)c2ccc(Cl)cc12 [TCMDC-137911] | 98.76% |
| COc1ccc2c(c1)CC1CN(CCCCNC(=O)c3ccc(NC(=O)c4cc(Cl)cc(Cl)c4)cc3)CCN1C2 (stereo not drawn) [TCMDC-138223] | -15.2% |
| Cc1cc(N(CCO)CCCN2CCCCC2)nc(Nc2ccc(Cl)cc2)n1 [TCMDC-137444] | 33.27% |
| Oc1ccccc1CNCC(O)c1cc(C(F)(F)F)cc(C(F)(F)F)c1 (stereo not drawn) [TCMDC-140304] | -68.09% |
| O=C(/C=C/c1ccc2ccccc2c1)NCC1(c2ccc(-c3ccccc3)cc2)CCOCC1 [TCMDC-134257] | 16.18% |
| CN(C)CCOc1ccc2[nH]c(-c3cccc(OCc4ccccc4)c3)nc2c1C#N [TCMDC-133765] | 4.095% |
| CCc1cc(OC)c(C(=O)NC2CCN(C[C@H](O)c3ccnc4ccc(OC)cc34)CC2)cc1Br [TCMDC-141169] | -16.9% |
| NC(=O)c1cnc2cc(-c3ccncc3)cc(Nc3ccc(NC(=O)C4CCCCC4)cc3)c2c1 [TCMDC-135182] | -67.69% |
| COc1cc(Cc2cnc(N)nc2N)cc(OCCCc2cc(OCc3ccccc3)no2)c1OC [TCMDC-138084] | 0.05649% |
| NC1CCN(CCc2ccc(NS(=O)(=O)c3cccc4ccccc34)cc2)CC1 [TCMDC-134084] | 55.68% |
| Cc1cc(-c2cccc(CNC3CCN(C)CC3)c2)ccc1S(=O)(=O)NCCc1ccccn1 [TCMDC-132381] | 33.36% |
| COc1ccc2nccc([C@@H](O)CN3CCC(NC(=O)/C=C/c4cccc(NC(C)=O)c4)CC3)c2c1 [TCMDC-141029] | -15.14% |
| N#Cc1ccc(OCCN(Cc2ccccc2C(F)(F)F)c2ccc(C#N)c(C(F)(F)F)c2)cc1 [TCMDC-132799] | 28.83% |
| CC(C)CCn1c(Sc2ccc(C#N)c([N+](=O)[O-])c2)nnc1-c1cccc(Cl)c1 [TCMDC-135591] | 23.85% |
| CCCS(=O)(=O)c1nc(S(=O)(=O)c2ccc(Cl)cc2)c(N2CCCCC2)s1 [TCMDC-124768] | -49.43% |

| Structure (SMILES) | % Inhibition |
| --- | --- |
| O=[N+]([O-])c1ccc(C2=NN(S(=O)(=O)c3c(Cl)cc(Cl)cc3Cl)CCCC2)cc1 [TCMDC-135423] | -33.18% |
| c1ccc(CCNCc2ccc(-c3ccc(CNc4ccc5ncccc5c4)cc3)cc2)cc1 [TCMDC-140725] | -47.08% |
| Cc1cc(N[C@@H](Cc2ccccc2)C(=O)NCCOc2ccccc2)nc(NCCc2ccc(F)cc2)n1 [TCMDC-134789] | 64.78% |
| Cc1cc(N[C@@H](CC(C)C)C(=O)Nc2ccccc2)nc(NCCc2ccc(F)cc2)n1 [TCMDC-134797] | 10.71% |
| Nc1nc(N)c2c(ccc3c2ccn3CCCF)n1 [TCMDC-138623] | 32.47% |
| O=C(NCCCCN1CCC(c2ccc3c(c2OCc2ccccn2)CCCC3)CC1)c1ccc(NC(=O)c2ccc(Cl)cc2)cc1 [TCMDC-138720] | 101.6% |
| Cc1ccc(C(=O)Nc2ccc(Nc3ccnc4cc(-c5ccccn5)ccc34)cc2O)cc1 [TCMDC-138205] | 115.7% |
| CN1CCC(NCc2cccc(-c3cccc(S(=O)(=O)NCc4ccccc4)c3)c2)CC1 [TCMDC-132377] | 104% |
| CCn1ccc2c(N3CCCCS3(=O)=O)cc(C(=O)N[C@@H](Cc3ccccc3)[C@H](O)CNC(C)(C)c3cccc(C(F)(F)F)c3)cc21 [TCMDC-135317] | 87.8% |
| CCN(CC)CCOc1ccc(C(O)(C#CC(O)(c2ccc(C)cc2)c2ccc(OCCN(CC)CC)cc2)c2ccc(C)cc2)cc1 (stereo not drawn) [TCMDC-137198] | 113% |
| O=C(Nc1ccc(-c2ccccc2)cc1)Nc1cccc(Cn2ncc(N3CCCNCC3)c(Cl)c2=O)c1 [TCMDC-141923] | 12.88% |
| O=C(Nc1cccc(-c2cccc(-c3nc4ccc(F)cc4[nH]3)c2)c1)c1csnn1 [TCMDC-136899] | 16.2% |
| O=C(Nc1cccc(N2CCC(NCCCc3ccncc3)CC2)c1)c1cccc(C(F)(F)F)c1 [TCMDC-124659] | 7.336% |
| CC(C)(C)OC(=O)NCc1ccc(Nc2nnc(-c3cccc(C(=O)NCc4cc(C(F)(F)F)cc(C(F)(F)F)c4)c3)o2)cc1 [TCMDC-135229] | 97.34% |
| CC(C)CNC(=O)c1ccnc(-c2ccc(CNC3Cc4ccccc4C3)cc2)c1 [TCMDC-134254] | 4.563% |
| O=C(C=Cc1ccc(Cl)c(Cl)c1)NCCCCCN1CCC(CCNC(=O)c2cccc3ccccc23)CC1 [TCMDC-139565] | 43.11% |
| Fc1cccc2sc(Nc3nc(-c4ccccn4)cs3)nc12 [TCMDC-125542] | 81.67% |
| CCCc1cc(N2CCC(N(CC)CC)C2)nc(Nc2ccc(OC)cc2)n1 (stereo not drawn) [TCMDC-132388] | -68.85% |
| CCc1ccc(CN2CCC(CNC(=O)c3cc(-c4cccc(Cl)c4)cs3)C2)cc1 (stereo not drawn) [TCMDC-134434] | 86.46% |
| O=C(NCc1ccco1)c1ccc(CN2CCN(C(c3ccccc3)c3ccccc3)CC2)cc1 [TCMDC-140763] | -11.73% |
| Cc1cc(=O)c2cc(Oc3ccc(OC(F)(F)F)cc3)ccc2[nH]1 [TCMDC-138906] | 0.2157% |
| NC(=O)c1ccc(NCC(=O)Nc2cccc(-c3cccc(-c4nc5ccccc5[nH]4)c3)c2)cc1 [TCMDC-132162] | 2.725% |
| CC(C)CCN1CCC(Oc2ccc(NC(=O)c3ccc4ncccc4c3)cc2Cl)C1 (stereo not drawn) [TCMDC-133982] | 6.933% |
| COc1ccc2nccc([C@@H](O)CN3CCC(NS(=O)(=O)c4cc5c(cc4Cl)SCC(=O)N5)CC3)c2c1 [TCMDC-141159] | 4.839% |

| Structure (SMILES) | % Inhibition |
| --- | --- |
| Cl.Oc1ccc(Nc2nc(N3CCCC3)c3ccccc3n2)cc1 [TCMDC-123532] | 79.67% |
| COc1ccc(-c2cncc3ccc(C(=O)NCc4ccncc4)nc23)cc1 [TCMDC-125411] | 51.25% |
| Cc1ccc([N+](=O)[O-])cc1NC(=O)N(CC(O)c1ccccc1)C1CCCCC1 (stereo not drawn) [TCMDC-123672] | 2.226% |
| Cc1ccc(C(=O)Nc2ccnc(N(C)C3CCN(Cc4cccc(O)c4)CC3)c2)cn1 [TCMDC-134967] | -0.6383% |
| CC(C)=CCc1c(-c2ccc(O)cc2O)oc2c3c(cc(O)c2c1=O)OC(C)(C)C=C3 [TCMDC-124149] | 26.1% |
| O=C(NCCCCN1CCC(c2cccc3ccccc23)CC1)c1ccc(NC(=O)c2ccc(Cl)cc2)cc1 [TCMDC-138340] | -11.24% |
| O=C(/C=C/c1ccccc1F)NC1CCC(CCN2CCc3ccc(-c4cccnc4)cc3CC2)CC1 (stereo not drawn) [TCMDC-140229] | -63.4% |
| CC(CNc1nc(NCC(c2ccccc2)c2ccccc2)c2[nH]cnc2n1)c1ccccc1 (stereo not drawn) [TCMDC-131859] | -14.76% |
| CCc1c[nH]c2c(N3CCCC3=O)cc(C(=O)N[C@@H](Cc3ccccc3)[C@H](O)CNC(C)(C)c3cccc(OC)c3)cc12 [TCMDC-134404] | 44.35% |
| Fc1ccc2nc(-c3cccc(-c4cccc(CN5CCN(c6cnccn6)CC5)c4)c3)[nH]c2c1 [TCMDC-132676] | -22.96% |
| CC(Cc1ccc(OCc2ccccc2)cc1)Nc1nc2ccccc2c(=O)[nH]1 (stereo not drawn) [TCMDC-131532] | -11.7% |
| Cc1ccc(NC(=O)c2cccc(C#N)c2)cc1-c1ccc(C(=O)Nc2ccncc2)cc1 [TCMDC-133697] | -8.671% |
| COc1ccc(-n2ncc(C(=O)N3CCC4(C3)C(=O)N(c3ccccc3)c3ccccc34)c2C)cc1 (stereo not drawn) [TCMDC-134122] | -6.778% |
| CCCC(C)Nc1nc(C)cc(N[C@@H](Cc2ccccc2)C(=O)NCc2cccc(F)c2)n1 (stereo partly drawn) [TCMDC-134764] | -38.43% |
| O=C(Nc1ccc(C(F)(F)F)cc1)c1cc(Br)cnc1NCCCn1ccnc1 [TCMDC-136699] | 4.282% |
| Cc1nc(NCCCn2ccnc2)cc(-c2cncc(-c3ccc(OC(F)(F)F)cc3)c2)n1 [TCMDC-125423] | 9.398% |
| COc1cc(Cc2cnc(N)nc2N)cc(OCCCC(=O)O)c1OC [TCMDC-137359] | 3.526% |
| COc1ccc(Nc2nccc(N3CCC(NS(=O)(=O)c4ccc(NC(C)=O)cc4)C3)n2)cc1 (stereo not drawn) [TCMDC-133608] | -25.9% |
| Cc1ccc(/C=C/C(=O)N2CCC(CCN3CCC(c4c[nH]c5ccccc45)CC3)CC2)cc1C [TCMDC-139762] | 46.51% |
| O=c1[nH]c2ccc(Nc3nccc(NCCc4ccccc4)n3)cc2[nH]1 [TCMDC-136805] | -64.58% |
| COc1c(OC)c(OC)c2ccccc2c1CNCCCCCCNCc1c(OC)c(OC)c(OC)c2ccccc12 [TCMDC-137827] | 106% |
| O=C(NCCN1CCN(S(=O)(=O)c2ccc(OC3CCNCC3)c(Br)c2)CC1)c1ccc(Cl)c(Cl)c1 [TCMDC-141153] | 84.33% |
| CS(=O)(=O)c1ccc(CCNCc2ccc(-c3ccc(CN(C(=O)C4CCCC4)C4CCN(Cc5ccccc5)CC4)cc3)nc2)cc1 [TCMDC-141511] | 48.38% |
| COc1ccc(NC(=O)Nc2ccc(Nc3nc(C)cc(N(C)C)n3)cc2)cc1 [TCMDC-124960] | 1.588% |
